Tb PYK inh: blocks Trypanosoma brucei pyruvate kinase. Q57TT1. TbPYK enzyme, Kinase-Glo Plus ATP luminescence, 45 min. Potency, µM (highest dose often 76.8 µM), without a hit: top-dose activity, negative = inhibition, hits mostly inhibitors. 0.12% of 410,000 active. AID 624173; note: nearly all actives have a fitted effect of over 50% in size
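Luminescence from Kinase-Glo Plus, added after a 45-minute room-temperature reaction, served as the end-point read-out. The enzyme and substrate were preincubated with compound before ADP (130 uM final) initiated turnover. Concentration-effect curves came from normalized qHTS data.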
LmPK inh: LmPK (Leishmania mexicana) enzyme inhibition | Q27686 | purified LmPK, Kinase-Glo ATP luminescence, 1 h | Potency, µM (titrated, usually from 57.5 µM), for inactives: at the top dose activity change, negative = inhibition, most hits filed as inhibitors | 0.37% of 290,000 active | AID 1721
Target sequence (Q27686 whole entry, looked up): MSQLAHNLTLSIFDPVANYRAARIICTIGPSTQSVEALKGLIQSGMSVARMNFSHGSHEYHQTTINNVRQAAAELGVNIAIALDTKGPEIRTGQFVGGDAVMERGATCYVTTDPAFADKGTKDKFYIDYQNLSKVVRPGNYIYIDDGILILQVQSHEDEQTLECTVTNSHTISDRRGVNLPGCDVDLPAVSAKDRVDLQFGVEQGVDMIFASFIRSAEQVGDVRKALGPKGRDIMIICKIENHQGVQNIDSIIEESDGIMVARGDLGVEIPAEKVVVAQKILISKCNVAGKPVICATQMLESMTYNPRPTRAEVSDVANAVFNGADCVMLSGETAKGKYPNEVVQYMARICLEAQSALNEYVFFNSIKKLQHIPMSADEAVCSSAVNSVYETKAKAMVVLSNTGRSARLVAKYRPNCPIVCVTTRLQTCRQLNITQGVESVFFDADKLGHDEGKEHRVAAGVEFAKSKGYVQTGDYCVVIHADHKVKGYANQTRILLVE
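Kinase-Glo luminescence read after 1 h RT reaction of 0.1 nM LmPK with 0.5 mM PEP and 0.1 mM ADP. Activity scaled between uninhibited and enzyme-free controls.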
Sm TGR inh: inhibitors of Schistosoma mansoni thioredoxin glutathione reductase. Q962Y6. 3% of 360,000 active. Potency, µM (highest dose often 114 µM), for the others: top-dose activity change, negative = inhibition, most hits filed as inhibitors. purified TGR, DTNB reduction, TNB absorbance 405 nm; note: nearly all actives have a fitted effect of over 60% in size
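TGR 20 nM + NADPH 100 uM (dispensed conc.), cpd preinc 15 min RT; start with NADPH (500 uM addition) then DTNB (15 mM addition). Kinetic TNB absorbance, 405 nm filter. Four-parameter Hill fit across titration.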
RE007 growth inh: less growth of the S. pombe RE007 Vpr strain. 0.21% of 360,000 active. Potency, µM (top dose mostly 92.2 µM), for the others: at the top dose activity change, negative = less growth, hits mostly inhibitors. S. pombe RE007 Vpr strain, BacTiter-Glo ATP luminescence, 24 h; active = well fitted falling curve with a large enough effect; inconclusive = small, poorly fitted or top-dose-only effect; inactive = no such curve, though single readings can be large or run the other way; note: nearly all actives have a fitted effect of over 50% in size
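Fission yeast strain RE007, carrying one chromosomally integrated HIV-1 vpr copy, was seeded at OD 0.01 in PMG+AL medium with 23 nL pinned compound. After 24 h at 30 °C and 99% humidity, viability was read by BacTiter-Glo luminescence.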
AMA1 RON2 block: AMA1-RON2 (P. falciparum) interaction inhibition; AlphaScreen AMA1-biotinylated RON2 peptide binding; Potency, µM (top dose mostly 58.2 µM), without a hit: at the top dose activity change, negative = inhibition, most hits filed as inhibitors; 0.2% of 360,000 active;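 note: 0% = vehicle wells and -100% = peptide control; nearly all actives have a fitted effect of over 45% in size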
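AMA1 (3D7) with his tag at 25 nM final met compounds first, then biotinylated RON2 peptide at 25 nM; detection used donor plus acceptor beads, 10 µg/mL apiece, read by AlphaScreen after 30 min at room temperature.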
Numbers without * were called inactive; u = inconclusive; x = not tested or not shown; [ ] = another dose, or the depositor's remark. Sampled rows, rich in hits. Any-hit rate of the full collection: about 3.2%. Unless noted, calls come from the whole dose curve; as a rule, active = well fitted curve in the direction sought with a large enough effect; inconclusive = small, poorly fitted or top-dose-only effect, or another doubt; inactive = no such curve, though single readings can be large; an effect the other way counts as inactive or inconclusive. Unless noted, % is set by controls: 0 for no effect and ±100 for the full control effect; potency is the fitted concentration of half-maximal effect.

SMILES	Tb PYK inh	LmPK inh	Sm TGR inh	RE007 growth inh	AMA1 RON2 block
COc1ccc2[nH]c(C)c(C(=O)CN(C)CC3OCCO3)c2c1	-12.8%	-0.2%	25.1µM*	-15.9%	-6.3%
CCCC(=O)NNC(=O)CCC(=O)Nc1ccccc1Cl	-7.5%	-14.8%	0.0%	17.2%	64.2%
O=C1C=CC(=O)c2c(O)c(CO)c(CO)c(O)c21	u	x	x	-24.5%	u
COc1ccc(Cl)cc1Nc1ncnc2c1nc1n2CCCC1	0.3%	x	0.9%	x	x
O=C1CSC(=S)N1/N=C/c1ccc2c(c1)OCCO2	-8.5%	-5.1%	7.08µM*	5.0%	49.4%
CC(C)CCNC(=O)c1ccc2c(c1)NC(=O)C(CS(=O)(=O)Cc1cccc(Br)c1)N2 (stereo not drawn)	-13.7%[15.4 µM]	x	50.1µM*	x	x
CN(C)c1ccc(C2Nc3cccc4cccc(c34)N2)cc1	-3.9%	-5.8%	31.6µM*	-16.6%	-8.1%
c1ccc(Nc2nc3ccccc3o2)cc1	-5.8%	15.8µM*	1.3%	u	3.5%
CCOC(=O)C1CCCN(C2CC(=O)N(c3ccc(C)cc3)C2=O)C1 (stereo not drawn)	0.4%	-7.9%	u	u	5.4%
CC(C)c1ccc(NCCC(=O)c2cccs2)cc1	-0.1%	-1.6%	3.16µM*	31.6µM*	-23.5%
CC1CCN(CCOc2cccc(Br)c2)CC1	3.2%	-2.5%	-8.8%	-4.7%	2.6%
Cc1ccc(S(=O)(=O)N(C)C)cc1NC(=S)Nc1cccc2ccccc12	-4.6%	7.1%	15.8µM*	0.3%	56.7%
COCC(=O)N1c2nc(-c3ccco3)nn2C2(CCCCC2)[C@@H]2CCCC[C@@H]21	-6.2%	x	-23.1%	x	x
COc1ccc(N2C(=O)/C(=C/c3cccs3)C(=O)NC2=S)cc1	u	14.8%	35.5µM*	23.8%	20.4%
COc1cc(/C=C2\N=C(C)OC2=O)cc(OC)c1OC	1.4%	-6.5%	17.8µM*	-1.4%	4.6%
CC(=O)Nc1cc2c(=O)n(Cc3ccccc3)c(C)nc2cc1N1CCOCC1	-3.0%	2.7%	6.31µM*	6.8%	23.2%
CN(CCO)c1cc(N2CCC3(CC2)OCCO3)c2nonc2c1[N+](=O)[O-]	u	0.9%	28.2µM*	2.6%	-10.7%
Cc1ccc(N(CCC#N)C(=O)CCl)cc1C	-6.7%	1.1%	17.8µM*	1.2%	-4.9%
COc1ccc(CCNC(=O)Cn2c(-c3ccc(F)cc3)cc(C(C)=O)c2C)cc1OC	-14.5%[15.4 µM]	x	5.8%	x	x
O=C1NCCN(Cc2ccc(Cl)c(F)c2)C1CC(=O)N1CCCCO1 (stereo not drawn)	2.9%	2.8%	25.1µM*	14.9%	2.4%
O=C(O)c1ccccc1C(=O)N1CCN(C(=O)c2ccccc2Cl)CC1	1.3%	-1.6%	89.1µM*	0.9%	3.4%
CC1(C)Cc2c(C#N)c(NCCO)nc(-c3ccco3)c2CO1	-8.5%	0.4%	3.55µM*	-12.8%	2.4%
COc1ccccc1NC(=O)CSc1nc2c(oc3ccccc32)c(=O)n1-c1ccc(C)cc1	-6.1%	x	0.9%	x	x
S=C(NCC1CCCO1)Nc1ccc(Cl)cc1Cl (stereo not drawn)	-18.7%	-2.5%	50.1µM*	1.7%	13.2%
OC(c1ccccc1)c1nc2ccccc2n1Cc1c(F)cccc1Cl (stereo not drawn)	1.0%	x	6.2%	x	x
SMILES	Tb PYK inh	LmPK inh	Sm TGR inh	RE007 growth inh	AMA1 RON2 block
C=CCNC(=O)N1CCc2nc(CCCC)c3c(c2C1)CO[C@@H](C)C3	x	0.5%[11.5 µM]	x	x	x
O=C(/C(Br)=C/Nc1cc(Cl)ccc1Cl)C(F)(F)F	-8.2%	-1.4%	22.4µM*	-22.0%	-3.0%
COc1cc(NC(=O)CN(C)S(=O)(=O)c2ccc(-c3ccc(=O)[nH]n3)s2)cc(OC)c1	-1.5%	0.3%	31.6µM*	-5.8%	1.5%
Cc1ccc(OCC(=O)NCCNC(=O)c2ccco2)cc1C	-1.0%	1.8%	-5.9%	-16.7%	-4.7%
COc1ccc(NC(=O)CN(C)CC(=O)c2c(C)[nH]c3ccccc23)cc1	-10.0%	x	u	-4.6%	37.8%[11.6 µM]
O=C1CC(N(O)c2ccccc2)C(=O)N1c1ccc(Cl)c(Cl)c1 (stereo not drawn)	3.0%	-1.2%	u	15.3%	6.9%
